In PubChem BioAssay (NCI):
The panel holds about 83,000 compounds, 20% with a hit somewhere; the sample as a whole holds those more often.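 How to read the values: 0–100, growth inhibition (40 = 60% inhibited); 0, no net growth; -100 to 0, cell death (-40 = 40% of starting cells died; -100 = all dead).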 Unmarked numbers belong to inactive results. Active and inactive are the calls of the source. How the source made its calls: active means growth percent below 10; inactive means the rest.

Assays:
Test in all cases: NCI-60 one-dose screen, 48 h (100 = growth as untreated, 0 = no growth, -100 = all killed)
Conditions in all cases: 10 µM unless noted
SK-MEL-2 melanoma = test system: SK-MEL-2 melanoma
EKVX NSCLC = test system: EKVX NSCLC
SN12C renal = test system: SN12C renal
UO-31 renal = test system: UO-31 renal
TK-10 renal = test system: TK-10 renal
ACHN renal = test system: ACHN renal
CAKI-1 renal = test system: CAKI-1 renal
A498 renal = test system: A498 renal
CCRF-CEM leukemia = test system: CCRF-CEM leukemia
MOLT-4 leukemia = test system: MOLT-4 leukemia
SR leukemia = test system: SR leukemia
RPMI-8226 leukemia = test system: RPMI-8226 leukemia
OVCAR-8 ovarian = test system: OVCAR-8 ovarian
OVCAR-5 ovarian = test system: OVCAR-5 ovarian
OVCAR-4 ovarian = test system: OVCAR-4 ovarian
SK-OV-3 ovarian = test system: SK-OV-3 ovarian
IGROV1 ovarian = test system: IGROV1 ovarian
OVCAR-3 ovarian = test system: OVCAR-3 ovarian
HS 578T breast = test system: HS 578T breast
NCI/ADR-RES ovarian = test system: NCI/ADR-RES ovarian

SMILES	growth (SK-MEL-2 melanoma)	growth (EKVX NSCLC)	growth (SN12C renal)	growth (UO-31 renal)	growth (TK-10 renal)	growth (ACHN renal)	growth (CAKI-1 renal)	growth (A498 renal)	growth (CCRF-CEM leukemia)	growth (MOLT-4 leukemia)	growth (SR leukemia)	growth (RPMI-8226 leukemia)	growth (OVCAR-8 ovarian)	growth (OVCAR-5 ovarian)	growth (OVCAR-4 ovarian)	growth (SK-OV-3 ovarian)	growth (IGROV1 ovarian)	growth (OVCAR-3 ovarian)	growth (HS 578T breast)	growth (NCI/ADR-RES ovarian)
CC1(C)CC[C@]2(C(=O)O)CC[C@]3(C)C(=CCC4[C@@]5(C)C[C@@H](O)[C@@H]6OC(c7ccccc7F)OC[C@@]6(C)C5CC[C@]43C)C2C1 (stereo not given in full)	-14.8% (active)	13.8%	3.09% (active)	4% (active)	7.15% (active)	4.14% (active)	9.12% (active)	31%	17%	2.87% (active)	7.37% (active)	10%	12%	28.2%	30.7%	12.7%	20%	-11% (active)	21.6%	6.19% (active)
Cc1cc(C)cc(NC(=O)Cn2cc(COn3nnc4ccccc43)nn2)c1	105%	102%	97.3%	92.5%	100%	100%	97.4%	118%	105%	100%	90.1%	108%	104%	102%	109%	103%	104%	129%	102%	102%
Cc1ccc(C2CC(c3ccc(S(=O)(=O)NCCNc4nc(Nc5ccc(F)cc5)nc(N(C)C)n4)cc3)=Nc3c(N)nc(N)nc3N2)cc1 (stereo not given)	76.9%	62.7%	74.2%	67.4%	96.5%	61%	76.9%	89.2%	18.4%	4.77% (active)	-6.57% (active)	6.3% (active)	52%	92.6%	53.2%	101%	69.8%	67.5%	65.2%	88.9%
COc1ccc2[nH]c(O)c(N=NC(=O)Cn3c(-c4ccccc4)nc4cc(C)ccc43)c2c1	88.4%	66.3%	-73.7% (active)	49.7%	97.7%	41.1%	61.9%	119%	8.31% (active)	18.5%	1.82% (active)	10.7%	1.93% (active)	62.8%	45.3%	89.9%	51.9%	37.3%	25.6%	-5.85% (active)
O=C(c1ccc(OCCN2CCOCC2)cc1)C1[C@H](c2ccc(Cl)cc2)[C@@H](c2ccccc2)NC12C(=O)Nc1ccc(Br)cc12 (stereo not given in full)	28.3%	19.8%	-8.07% (active)	15.1%	40.2%	5.53% (active)	15.4%	91.5%	20.7%	-33.9% (active)	-45.3% (active)	9.08% (active)	28.6%	41.3%	50.3%	37%	22.6%	29.5%	57.2%	18.4%
COc1ccc(NC(=O)Nc2ccc(OCc3ccc(F)cc3)cc2)cc1	96.8%	74.2%	55.7%	26.3%	82.4%	42.2%	66.6%	80.3%	83.7%	94.8%	78.7%	88.7%	40.2%	72.9%	20%	76.2%	78.1%	58.5%	29.4%	51.2%
C#CCOc1ccc(/C=N/Nc2nc(-c3cc4cc(OC)ccc4oc3=O)cs2)cc1OC	55.2%	43.5%	42.3%	87.7%	89.5%	40.2%	39.2%	78.7%	66.3%	63.9%	34.7%	50.9%	50.8%	47%	40.7%	71%	81%	63.5%	68.1%	50.5%
O=c1[nH]c2ccc(Cl)cc2cc1CSc1nccc(-c2ccc(Cl)cc2)n1	34.5%	42.8%	39.9%	60%	88.2%	20.2%	-51.3% (active)	98.4%	113%	85.5%	88.6%	71.3%	42.9%	66.4%	38.9%	69.2%	59.3%	86.6%	33.8%	56.7%
Cc1ccc(C(=O)NN2C(=O)/C(=C/C=C/c3ccc([N+](=O)[O-])o3)SC2=S)cc1	-89.8% (active)	-97% (active)	-89.3% (active)	-100% (active)	-98.3% (active)	-100% (active)	-100% (active)	-73.3% (active)	4.08% (active)	9.73% (active)	2.44% (active)	-1.56% (active)	-75.9% (active)	-94.9% (active)	-100% (active)	-78.1% (active)	-90.3% (active)	-97.3% (active)	-18.3% (active)	-48.8% (active)
CC(=O)Nc1ccc(-n2cnc3cc(-c4ccc(O)cc4)ccc32)cc1C(F)(F)F	17.4%	27.3%	15.6%	10.3%	33%	6.32% (active)	28.6%	57.1%	40.5%	29.6%	16.3%	16.6%	16.1%	37.9%	40.8%	56.3%	35.1%	24.7%	0.862% (active)	16.3%
O=C(/C=C/Nc1ccc(Cl)cc1)c1ccc2c(c1)Nc1ccccc1S2	55.1%	55.8%	61.8%	36.1%	72%	30.7%	38.3%	108%	81.1%	66.2%	58.1%	62.3%	12.4%	83.4%	2.72% (active)	20.7%	39.5%	61.5%	8.24% (active)	25.7%
C=CC[N+](C)(C)CCn1c2ccccc2c2nc3cc(C)c(C)cc3nc21	112%	89.7%	14.2%	71%	106%	107%	90%	115%	102%	116%	85%	95.1%	98.4%	111%	95%	96.7%	42.6%	96.4%	56.2%	108%
Cc1ccccc1[C@H]1C(C(=O)c2ccc(Cl)cc2)C2(N[C@@H]1c1ccccc1)C(=O)Nc1ccccc12 (stereo not given in full)	-76.3% (active)	-15.6% (active)	-94.9% (active)	0.424% (active)	-8.15% (active)	-13.9% (active)	3.96% (active)	-8.76% (active)	-13.8% (active)	-18% (active)	-17.1% (active)	-24.2% (active)	-67.9% (active)	-46.6% (active)	8.21% (active)	-3.38% (active)	5.88% (active)	-58.4% (active)	-28.8% (active)	-68.2% (active)
Cc1ccc(-c2nc(Nc3ccccc3S(N)(=O)=O)c3ccccc3n2)cc1	102%	74.1%	51.8%	50.4%	151%	74%	78%	118%	76.1%	78.5%	46.7%	59.7%	55.6%	85.3%	74.2%	91.4%	82.3%	97.1%	76.8%	55.7%
COc1ccc(C(=O)/C=C/c2ccc(Oc3nc(Nc4ccc(F)cc4)nc(N(C)C)n3)c(OC)c2)cc1	-8.47% (active)	75.6%	32.2%	42.9%	95.7%	36.9%	49%	78.3%	19.2%	10.8%	12.2%	4.01% (active)	37.9%	82.6%	43.5%	94.4%	63.1%	57.2%	58.3%	40%
